Results from PubChem BioAssay AID493169 (National Center for Advancing Translational Sciences (NCATS), 2011).
Records with an inconclusive call do not appear. Entries that show only a call come without a potency. Active and inactive are the calls of the source. Calls follow the shape of the dose curve; as a rule, active = well fitted inhibition curve with a large enough effect; inconclusive = small, poorly fitted or top-dose-only effect; inactive = flat fitted curve, though single readings scatter.

assay: CHOP2 Reporter Counterscreen Assay for Inhibitors of Ubiquitin-specific Protease USP2a; conditions: purified enterokinase, fluorogenic substrate, 485/531 nm; series mostly up to 38.3 µM;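 also: activated enterokinase alone at 50 pM in a cell-free format rather than USP2a or CHOP2; nearly all actives have a fitted effect of over 55% in size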
In short: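 Cell-free counterscreen with pre-activated enterokinase alone (50 pM final) in 20mM Tris-HCl pH 8.0, 2mM CaCl2, 2mM beta-mercaptoethanol, 0.05% CHAPS; compound preincubation 30 min RT, reporter substrate 25nM final, fluorescence read after 10 min (Ex 485/Em 531).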
Potency is read from the fitted curve at half-maximal effect.

| SMILES | Potency |
| --- | --- |
| CC1CCCCN1CCNC(=O)c1cnn2ccccc12 (stereo not given) | inactive |
| Cc1cc(N2CCOCC2)nc(SCC(=O)c2ccc(Cl)cc2)n1 | inactive |
| COc1cccc(NC(=O)CSc2nncn2-c2ccccn2)c1 | inactive |
| C#CCOCCOCCOCCNc1nc(N2CCN(C(=O)CCCCCCCCCCNC(=O)[C@@H](CCC(=O)O)n3cc(CCCCCN)nn3)CC2)nc(N2CCN(C(=O)CCCCCCCCCCNC(=O)[C@H]([C@@H](C)CC)n3cc(CCCCCN)nn3)CC2)n1 | 5.01 µM (active) |
| O=C(NCCc1ccccc1)c1ccc2nc(-c3ccco3)c(-c3ccco3)nc2c1 | 5.01 µM (active) |
| Cc1ccc(C(=O)COC(=O)CNC(=O)CN2C(=O)c3ccccc3C2=O)cc1 | inactive |
| Cc1ccccc1C(=O)Nc1ccc2nc3n(c(=O)c2c1)CCC3 | inactive |
| Cc1cccc(NCc2nc(-c3ccccc3)no2)c1 | inactive |
| CCN(Cc1ccncc1)C(=O)c1cccs1 | inactive |
| CCOC(=O)COc1ccccc1/C=N/O | inactive |
| CCC(CO)Nc1nc(CN2CCCCC2)nc2scc(-c3ccccc3)c12 (stereo not given) | inactive |
| COc1ccc(S(=O)(=O)N2CCCC2C(=O)NCc2cccs2)cc1 (stereo not given) | inactive |
| N#Cc1cccc(C(=O)N(CCc2ccccc2)Cc2cccs2)c1 | inactive |
| Cc1ccc(N(CC(=O)Nc2ccc(S(=O)(=O)N3CCOCC3)cc2)S(C)(=O)=O)cc1C | inactive |
| COc1ccccc1N1C(=O)CC(N2CCc3ccccc32)C1=O (stereo not given) | inactive |
| COc1cc(C)ccc1OCCOc1cc(C)ccc1Cl | inactive |
| Cc1cc(SCC(=O)Nc2ccccc2)nc(C)n1 | inactive |
| CC12CN3CC(C)(CN(C1)C3c1ccc(Cl)cc1Cl)C2O (stereo not given) | inactive |
| O=C(CSc1ncn[nH]1)Nc1ccc(Br)cc1F | inactive |
| CN(C)S(=O)(=O)c1ccc(C(=O)NCCN=C2NS(=O)(=O)c3ccccc32)cc1 | inactive |

| SMILES | Potency |
| --- | --- |
| Cc1cccn2c(=O)c3cc(C(=O)NCCN4CCOCC4)c(=N)n(CCN4CCOCC4)c3nc12 | inactive |
| O=C(OCc1nc2ccccc2[n+]([O-])c1C(=O)c1ccccc1)c1cccs1 | inactive |
| Cc1ccc(/C=C/S(=O)(=O)N2CCC(C(=O)O)CC2)cc1 | inactive |
| O=C(COc1ccccc1)Nc1nnc(-c2ccc(Cl)s2)o1 | inactive |
| Cc1ccc(C2=N/C(=C\c3c(C)nn(-c4ccccc4)c3N3CCCC3)C(=O)O2)cc1 | inactive |
| Cc1cc(C(=O)NCc2ccco2)on1 | inactive |
| CSc1ncccc1C(=O)OCC(=O)N1CCOCC1 | inactive |
| O=C(c1ccc([N+](=O)[O-])cc1)N(Cc1ccc(Cl)cc1)N1C(=O)CCCC1=O | inactive |
| CC(C)(C)C(=O)Nc1c2c(nc3c1CCC3)CCCC2 | inactive |
| CC(OC(=O)c1nsc(Cl)c1Cl)C(=O)NCc1ccco1 (stereo not given) | inactive |
| O=C(CC(C(=O)O)C1CCCO1)NCCc1ccc2c(c1)OCO2 (stereo not given) | inactive |
| COc1cc(C)c(S(=O)(=O)NCc2ccc3c(c2)OCO3)cc1C | inactive |
| CCCCC1NC(C(=O)O)CS1 (stereo not given) | inactive |
| CCC/C(O)=C1\C(=O)CC(C)(C)CC1=Nc1ccc(OC)cc1OC | inactive |
| CCOC(=O)N1CCN(C(=O)CN(c2ccc(C)c(C)c2)S(=O)(=O)c2ccccc2)CC1 | inactive |
| N#Cc1c(SCC(=O)Nc2nc3ccccc3s2)sc2c(O)cc(=O)[nH]c12 | 10 µM (active) |
| Cc1c(O)c(CN2CCCC2)cc2c3c(c(=O)oc12)CCC3 | inactive |
| C(=N\N(c1ccccc1)c1ccccc1)/c1ccccn1 | inactive |
| CCNC(=S)N/N=C/c1cn(Cc2ccc(F)cc2)c2ccccc12 | inactive |
| C=C(CCC(=O)c1ccccc1)C(=O)c1ccccc1 | inactive |
